Measurements as given in publication PMC5540273 (PLoS ONE, 2017).
“And” between values parts separate entries of the source, which are not always exact repeats. Identical values can stand only once. Like-named read-outs stand apart in the source and are kept apart here.

Experiments:
CAMKK1 = settings: concentration: 1 μM, replicates: in singlicate; n = 1
CAMKK2 = settings: concentration: 1 μM, replicates: in singlicate, n = 1
CASK = settings: concentration: 1 μM, replicates: in singlicate, n = 1
CDC2L1 = system: T1, CDC2L1; settings: concentration: 1 μM, replicates: in singlicate, n = 1
T1 construct: gene CDK11B

CDC2L2 = settings: concentration: 1 μM, replicates: in singlicate, n = 1
CDC2L5 = system: T2, CDC2L5; settings: concentration: 1 μM, replicates: in singlicate, n = 1
T2 construct: gene CDK13

CDK11 = system: T3, CDK11; settings: concentration: 1 μM, replicates: in singlicate, n = 1
T3 construct: gene CDK19

CDK2 = settings: concentration: 1 μM, replicates: in singlicate; n = 1
CDK3 = settings: concentration: 1 μM, replicates: in singlicate; n = 1
CDK4-cyclinD1 = settings: concentration: 1 μM, replicates: in singlicate, n = 1
CDK4-cyclinD3 = settings: concentration: 1 μM, replicates: in singlicate, n = 1
CDK4 = settings: concentration: 1 μM, replicates: in singlicate, n = 1
CDK5 = settings: concentration: 1 μM, replicates: in singlicate; n = 1
CDK7 = settings: concentration: 1 μM, replicates: in singlicate, n = 1
CDK8 = settings: concentration: 1 μM, replicates: in singlicate, n = 1
CDK9 = settings: concentration: 1 μM, replicates: in singlicate; n = 1
CDKL1 = settings: concentration: 1 μM, replicates: in singlicate, n = 1
CDKL2 = settings: concentration: 1 μM, replicates: in singlicate, n = 1
CDKL3 = settings: concentration: 1 μM, replicates: in singlicate, n = 1
CDKL5 = settings: concentration: 1 μM, replicates: in singlicate; n = 1
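Also: KINOMEscan kinase panel screen.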

Structure (SMILES): O=C(NOCC1CC1)c1ccc(F)c(F)c1Nc1ccc(I)cc1Cl
- %Inh (CAMKK1): 0%
- %Inh (CAMKK2): 0%
- %Inh (CASK): 3%
- %Inh (CDC2L1): 0%
- %Inh (CDC2L2): 0%
- %Inh (CDC2L5): 0%
- %Inh (CDK11): 12%
- %Inh (CDK2): 0%
- %Inh (CDK3): 0%
- %Inh (CDK4-cyclinD1): 0%
- %Inh (CDK4-cyclinD3): 0%
- %Inh (CDK4): 0%
- %Inh (CDK5): 5%
- %Inh (CDK7): 0%
- %Inh (CDK8): 0%
- %Inh (CDK9): 0%
- %Inh (CDKL1): 0%
- %Inh (CDKL2): 0%
- %Inh (CDKL3): 20%
- %Inh (CDKL5): 0%

Structure (SMILES): C[C@@H](Oc1cc(-n2cnc3ccc(NC(=O)NC(C)(C)C)cc32)sc1C(N)=O)c1ccccc1Cl [GSK346294]
- %Inh (CAMKK1): 3%
- %Inh (CAMKK2): 24%
- %Inh (CASK): 11%
- %Inh (CDC2L1): 0%
- %Inh (CDC2L2): 13%
- %Inh (CDC2L5): 0%
- %Inh (CDK11): 4%
- %Inh (CDK2): 0%
- %Inh (CDK3): 9%
- %Inh (CDK4-cyclinD1): 8%
- %Inh (CDK4-cyclinD3): 1%
- %Inh (CDK4): 34%
- %Inh (CDK5): 0%
- %Inh (CDK7): 0%
- %Inh (CDK8): 45%
- %Inh (CDK9): 0%
- %Inh (CDKL1): 14%
- %Inh (CDKL2): 5%
- %Inh (CDKL3): 0%
- %Inh (CDKL5): 0%

Structure (SMILES): COc1ccc(COc2cc(-n3cnc4ccccc43)sc2C(N)=O)cc1 [GSK1024304]
- %Inh (CAMKK1): 4%
- %Inh (CAMKK2): 13%
- %Inh (CASK): 0%
- %Inh (CDC2L1): 0%
- %Inh (CDC2L2): 0%
- %Inh (CDC2L5): 0%
- %Inh (CDK11): 22%
- %Inh (CDK2): 0%
- %Inh (CDK3): 9%
- %Inh (CDK4-cyclinD1): 0%
- %Inh (CDK4-cyclinD3): 0%
- %Inh (CDK4): 40%
- %Inh (CDK5): 0%
- %Inh (CDK7): 0%
- %Inh (CDK8): 29%
- %Inh (CDK9): 0%
- %Inh (CDKL1): 7%
- %Inh (CDKL2): 18%
- %Inh (CDKL3): 0%
- %Inh (CDKL5): 0%

Structure (SMILES): COc1ccc(S(=O)(=O)NC2CCN(c3cc(C)nc(Nc4cccc(C#N)c4)n3)CC2)cc1.O=C(O)C(F)(F)F [GSK1653539]
- %Inh (CAMKK1): 2%
- %Inh (CAMKK2): 16%
- %Inh (CASK): 0%
- %Inh (CDC2L1): 0%
- %Inh (CDC2L2): 37%
- %Inh (CDC2L5): 0%
- %Inh (CDK11): 0%
- %Inh (CDK2): 0%
- %Inh (CDK3): 0%
- %Inh (CDK4-cyclinD1): 0%
- %Inh (CDK4-cyclinD3): 0%
- %Inh (CDK4): 38%
- %Inh (CDK5): 0%
- %Inh (CDK7): 0%
- %Inh (CDK8): 4%
- %Inh (CDK9): 0%
- %Inh (CDKL1): 15%
- %Inh (CDKL2): 0%
- %Inh (CDKL3): 0%
- %Inh (CDKL5): 0%

Structure (SMILES): Cl.Cl.Cl.Fc1ccc(-c2ncn(C3CCNCC3)c2-c2ccnc(Nc3ccccc3)n2)cc1 [SB-238039]
- %Inh (CAMKK1): 0%
- %Inh (CAMKK2): 0%
- %Inh (CASK; 1 µM): 16% and 0%
- %Inh (CDC2L1; 1 µM): 99.4% and 98.5%
- %Inh (CDC2L2; 1 µM): 99.8% and 98.2%
- %Inh (CDC2L5; 1 µM): 32% and 16%
- %Inh (CDK11; 1 µM): 0% and 2%
- %Inh (CDK2): 0%
- %Inh (CDK3): 0%
- %Inh (CDK4-cyclinD1; 1 µM): 0% and 15%
- %Inh (CDK4-cyclinD3): 0%
- %Inh (CDK4; 1 µM): 18% and 19%
- %Inh (CDK5): 0%
- %Inh (CDK7; 1 µM): 19% and 33%
- %Inh (CDK8; 1 µM): 49% and 19%
- %Inh (CDK9): 0%
- %Inh (CDKL1; 1 µM): 34% and 37%
- %Inh (CDKL2; 1 µM): 0% and 29%
- %Inh (CDKL3; 1 µM): 5% and 15%
- %Inh (CDKL5): 0%

Structure (SMILES): CC(C)(CN)c1nc(-c2ccc(Cl)c(O)c2)c(-c2ccncc2)[nH]1.O=C(O)C(F)(F)F [SB-477794]
- %Inh (CAMKK1): 0%
- %Inh (CAMKK2; 1 µM): 0% and 4%
- %Inh (CASK; 1 µM): 18% and 0%
- %Inh (CDC2L1): 0%
- %Inh (CDC2L2; 1 µM): 31% and 2%
- %Inh (CDC2L5; 1 µM): 0% and 30%
- %Inh (CDK11): 0%
- %Inh (CDK2): 0%
- %Inh (CDK3): 7%
- %Inh (CDK4-cyclinD1; 1 µM): 25% and 64%
- %Inh (CDK4-cyclinD3; 1 µM): 32% and 0%
- %Inh (CDK4; 1 µM): 39% and 51%
- %Inh (CDK5): 0%
- %Inh (CDK7; 1 µM): 0% and 14%
- %Inh (CDK8; 1 µM): 59% and 64%
- %Inh (CDK9): 0%
- %Inh (CDKL1; 1 µM): 3% and 10%
- %Inh (CDKL2; 1 µM): 14% and 0%
- %Inh (CDKL3): 0%
- %Inh (CDKL5): 0%

Structure (SMILES): Nc1nccc(-c2c(-c3ccc(F)cc3)ncn2C2CCN(CC(F)(F)F)CC2)n1 [SB-236560]
- %Inh (CAMKK1): 13%
- %Inh (CAMKK2): 88%
- %Inh (CASK): 0%
- %Inh (CDC2L1): 0%
- %Inh (CDC2L2): 0%
- %Inh (CDC2L5): 43%
- %Inh (CDK11): 17%
- %Inh (CDK2): 0%
- %Inh (CDK3): 11%
- %Inh (CDK4-cyclinD1): 49%
- %Inh (CDK4-cyclinD3): 97.9%
- %Inh (CDK4): 52%
- %Inh (CDK5): 0%
- %Inh (CDK7): 10%
- %Inh (CDK8): 70%
- %Inh (CDK9): 0%
- %Inh (CDKL1): 18%
- %Inh (CDKL2): 11%
- %Inh (CDKL3): 0%
- %Inh (CDKL5): 0%
